Results as given in PubChem BioAssay (Tox21).
Values without a mark were called inactive. Activity calls are given as the source filed them. Calls come from the whole dose curve; as a rule, active = well fitted curve in the direction sought with a large enough effect in the repeat runs; inconclusive = weak or mixed curves; inactive = flat fitted curve, though single readings scatter.

Assay: qHTS assay to test for compound auto fluorescence at 535 nm (green) in HEK293 cells (AID 720680)
Conditions: green autofluorescence 485/535 nm; series mostly up to 91.3 µM; fluorescence, % of fluorescein: at the top concentration
% is set by controls: 0 for no effect and ±100 for the full control effect.

Row | Compound | fluorescence, % of fluorescein | outcome
1 | CCCCS | -0.1% [at 95.7 µM] | –
2 | CCNC(=O)C(C)OC(=O)Nc1ccccc1 (stereo not given) | -0.24% | –
3 | CC(C)(Sc1cc(C(C)(C)C)c(O)c(C(C)(C)C)c1)Sc1cc(C(C)(C)C)c(O)c(C(C)(C)C)c1 | 0.0112% [at 18.6 µM] | –
4 | O=C(O)CCC(=O)Nc1ccc(S(=O)(=O)Nc2nccs2)cc1 | 0.032% [at 18.6 µM] | –
5 | COC(=O)c1ccccc1Cl | 0.0193% | –
6 | Cc1ccc2cccnc2c1 | 0.0299% | –
7 | Cc1cc(N)no1 | 0.25% [at 95.7 µM] | –
8 | C=C(C)C(=O)OCCOC1CC2CC1C1C=CCC21 (stereo not given) | -0.0449% [at 95.7 µM] | –
9 | O=C(O)CCCCCCCCCC(=O)O | 0.0504% | –
10 | CC(O)CCCCn1c(=O)c2c(ncn2C)n(C)c1=O (stereo not given) | -0.0331% [at 46 µM] | –
11 | C=CC(=O)CC | 0.0053% [at 95.7 µM] | –
12 | CCOCCOCCOC(C)=O | 0.0039% [at 95.7 µM] | –
13 | CCCCCC(=O)CC | -0.228% [at 95.7 µM] | –
14 | C/C=C(\C)C=O | 0.0206% | –
15 | NC[C@H]1O[C@H](O[C@H]2[C@H](O)[C@@H](O[C@H]3O[C@H](CO)[C@@H](O)[C@H](N)[C@H]3O)[C@H](N)C[C@@H]2N)[C@H](N)[C@@H](O)[C@@H]1O | – | inactive
16 | Cc1ccc(NC(N)=O)cc1 | -0.0676% | –
17 | CCCC(=O)OC | -0.013% | –
18 | CCc1ccc(CC)cc1 | -0.0068% | –
19 | O=S(=O)(O)CC(O)CCl (stereo not given) | -0.0816% | –
20 | CC[N+](C)(CC)CC | 0.0502% | –
21 | CCCCCCCCCCCCCCCCN(C)C | 0.0696% [at 3.72 µM] | –
22 | Cc1cc(C)c(C)c(C)c1 | -0.0477% | –
23 | O=C(O)COc1ccc2ccccc2c1 | 0.0179% | –
24 | Cc1ccc(O)c([N+](=O)[O-])c1 | -0.0256% [at 95.7 µM] | –
25 | Cc1ccc(N)nc1 | -0.051% | –
26 | CCCC(C)C(O)CC (stereo not given) | 0.0224% | –
27 | N=C(N)N | -0.0408% [at 46 µM] | –
28 | CN1C(CCl)Nc2cc(Cl)c(S(N)(=O)=O)cc2S1(=O)=O (stereo not given) | 0.0506% [at 46 µM] | –
29 | CC(C)(C)C(=O)CC(=O)C(C)(C)C | -0.0415% [at 95.7 µM] | –

Assay: qHTS assay to test for compound auto fluorescence at 460 nm (blue) in HEK293 cell free culture (AID 720681)
Conditions: cell-free medium, autofluorescence 405/460 nm (blue); series mostly up to 91.3 µM; fluorescence, % of fluorescent control: at the top concentration
In short: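 Blue fluorescence (Ex 405/Em 460 nm, triamterene-equivalent) was read immediately after pin transfer of compound or DMSO into medium (DMEM, 10% FBS) without cells.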

Row | Compound | fluorescence, % of fluorescent control | outcome
30 | CCCCS | -0.0406% [at 95.7 µM] | –
31 | CC(C)(Sc1cc(C(C)(C)C)c(O)c(C(C)(C)C)c1)Sc1cc(C(C)(C)C)c(O)c(C(C)(C)C)c1 | -0.101% [at 18.6 µM] | –
32 | CCCCC(CC)CCC(CC(C)C)OS(=O)(=O)O (stereo not given) | – | inactive
33 | Cc1ccccc1C#N | -0.061% | –
34 | Cc1ccc2cccnc2c1 | 0.117% | –
35 | CN(C)CCC[C@@]1(c2ccc(F)cc2)OCc2cc(C#N)ccc21 | -0.103% [at 46 µM] | –
36 | C=C(C)C(=O)OCCOC1CC2CC1C1C=CCC21 (stereo not given) | 0.001% [at 95.7 µM] | –
37 | CC(O)CCCCn1c(=O)c2c(ncn2C)n(C)c1=O (stereo not given) | 0.0028% [at 46 µM] | –
38 | C=CC(=O)CC | -0.112% [at 95.7 µM] | –
39 | CCOCCOCCOC(C)=O | 0.195% [at 95.7 µM] | –
40 | CCCCCC(=O)CC | -0.0861% [at 95.7 µM] | –
41 | C/C=C(\C)C=O | 0.0715% | –
42 | NC[C@H]1O[C@H](O[C@H]2[C@H](O)[C@@H](O[C@H]3O[C@H](CO)[C@@H](O)[C@H](N)[C@H]3O)[C@H](N)C[C@@H]2N)[C@H](N)[C@@H](O)[C@@H]1O | – | inactive
43 | Cc1ccc(NC(N)=O)cc1 | 0.0002% | –
44 | CCCC(=O)OC | 0.0023% | –
45 | CCCCCCCCCCCCCCCC(=O)OC | -0.0484% [at 18.6 µM] | –
46 | O=S(=O)(O)CC(O)CCl (stereo not given) | -0.105% | –
47 | CC[N+](C)(CC)CC | -0.0133% | –
48 | CCCCCCCCCCCCCCCCN(C)C | -0.0334% [at 3.72 µM] | –
49 | Cc1cc(C)c(C)c(C)c1 | -0.123% | –
50 | O=C(O)COc1ccc2ccccc2c1 | -0.0051% | –
51 | Cc1ccc(O)c([N+](=O)[O-])c1 | -0.213% [at 95.7 µM] | –
52 | Cc1ccc(N)nc1 | -0.0949% | –
53 | CCCC(C)C(O)CC (stereo not given) | -0.0811% | –
54 | CN1C(CCl)Nc2cc(Cl)c(S(N)(=O)=O)cc2S1(=O)=O (stereo not given) | 0.141% [at 46 µM] | –
55 | CC(C)(C)C(=O)CC(=O)C(C)(C)C | -0.026% [at 95.7 µM] | –

Assay: qHTS assay to test for compound auto fluorescence at 535 nm (green) in HEK293 cell free culture (AID 720682)
Conditions: cell-free medium, green autofluorescence 485/535 nm, hits give high values; series mostly up to 91.3 µM; activity change: at the top concentration
In short: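 Steps: dispense DMEM/10% FBS into empty wells; pin in compound or DMSO; measure fluorescence at 485/535 nm. Values are fluorescein equivalents.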

Row | Compound | activity change | outcome
56 | CCCCS | 0.0379% [at 95.7 µM] | –
57 | CCNC(=O)C(C)OC(=O)Nc1ccccc1 (stereo not given) | -0.0011% | –
58 | CC(C)(Sc1cc(C(C)(C)C)c(O)c(C(C)(C)C)c1)Sc1cc(C(C)(C)C)c(O)c(C(C)(C)C)c1 | 0.0049% [at 18.6 µM] | –
59 | O=C(O)CCC(=O)Nc1ccc(S(=O)(=O)Nc2nccs2)cc1 | 0.0309% [at 18.6 µM] | –
60 | CCCCC(CC)CCC(CC(C)C)OS(=O)(=O)O (stereo not given) | – | inactive
61 | Cc1ccccc1C#N | -0.0419% | –
62 | COC(=O)c1ccccc1Cl | 0.13% | –
63 | Cc1ccc2cccnc2c1 | 0.0028% | –
64 | Cc1cc(N)no1 | 0.237% [at 95.7 µM] | –
65 | CN(C)CCC[C@@]1(c2ccc(F)cc2)OCc2cc(C#N)ccc21 | -0.284% [at 46 µM] | –
66 | CCN(CC)CC | -0.0757% [at 95.7 µM] | –
67 | C=C(C)C(=O)OCCOC1CC2CC1C1C=CCC21 (stereo not given) | -0.0256% [at 95.7 µM] | –
68 | O=C(O)CCCCCCCCCC(=O)O | -0.0809% | –
69 | CC(O)CCCCn1c(=O)c2c(ncn2C)n(C)c1=O (stereo not given) | -0.0491% [at 46 µM] | –
70 | C=CC(=O)CC | -0.0237% [at 95.7 µM] | –
71 | CCOCCOCCOC(C)=O | 0.0735% [at 95.7 µM] | –
72 | CCCCCC(=O)CC | -0.0335% [at 95.7 µM] | –
73 | C/C=C(\C)C=O | 0.0271% | –

Row | Compound | activity change | outcome
74 | NC[C@H]1O[C@H](O[C@H]2[C@H](O)[C@@H](O[C@H]3O[C@H](CO)[C@@H](O)[C@H](N)[C@H]3O)[C@H](N)C[C@@H]2N)[C@H](N)[C@@H](O)[C@@H]1O | – | inactive
75 | Cc1ccc(NC(N)=O)cc1 | -0.0587% | –
76 | CC(C)(O)CCCC1=CCC(C=O)CC1 (stereo not given) | -0.065% [at 95.7 µM] | –
77 | CCCC(=O)OC | -0.0277% | –
78 | CCc1ccc(CC)cc1 | -0.0009% | –
79 | CCCCCCCCCCCCCCCC(=O)OC | -0.0305% [at 18.6 µM] | –
80 | O=S(=O)(O)CC(O)CCl (stereo not given) | -0.0223% | –
81 | CC[N+](C)(CC)CC | -0.0604% | –
82 | CCCCCCCCCCCCCCCCN(C)C | 0.0487% [at 3.72 µM] | –
83 | Cc1cc(C)c(C)c(C)c1 | 0.0333% | –
84 | O=C(O)COc1ccc2ccccc2c1 | 0.0015% | –
85 | Cc1ccc(O)c([N+](=O)[O-])c1 | -0.0434% [at 95.7 µM] | –
86 | Cc1ccc(N)nc1 | -0.0516% | –
87 | CCCC(C)C(O)CC (stereo not given) | 0.0351% | –
88 | N=C(N)N | 0.0451% [at 46 µM] | –
89 | CN1C(CCl)Nc2cc(Cl)c(S(N)(=O)=O)cc2S1(=O)=O (stereo not given) | 0.0445% [at 46 µM] | –
90 | CC(C)(C)C(=O)CC(=O)C(C)(C)C | -0.0351% [at 95.7 µM] | –
